# Compound activity from PubChem BioAssay.
# KDM5B inhibitor: inhibitors of human KDM5B histone demethylase; KDM5B demethylase, FDH-coupled NADH fluorescence (FDH is formaldehyde dehydrogenase); hit rate 2.6% among 220,000; Potency, µM (highest dose often 57.7 µM), most hits filed as inhibitors; Q9UGL1; AID 1347165; active = well fitted inhibition curve with a large enough effect; inconclusive = small, poorly fitted or top-dose-only effect; inactive = no such curve, though single readings can be large or run the other way; note: potency is the fitted concentration of half-maximal effect; 0% is about no effect; nearly all actives have a fitted effect of over 70% in size
#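 Inhibition is measured as reduced NADH fluorescence generation from FDH coupling to formaldehyde release. Truncated KDM5BΔAP at 200 nM final acts on H3K4me3 peptide (12.5 µM in substrate mix) in pH 7.5 HEPES buffer with Tween-20, 30 min, room temperature.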
# IP6K1 inhibitor: inhibitors of human IP6K1; hit rate 0.81% among 140,000; activity change, % (series mostly up to about 58 µM); Q92551; IP6K1 kinase, ADP-Glo luminescence, 2 h; active compounds read low; in the data active = activity change below about -25%; note: % is set by controls: 0 for no effect and ±100 for the full control effect
# Target sequence (Q92551 whole entry, looked up): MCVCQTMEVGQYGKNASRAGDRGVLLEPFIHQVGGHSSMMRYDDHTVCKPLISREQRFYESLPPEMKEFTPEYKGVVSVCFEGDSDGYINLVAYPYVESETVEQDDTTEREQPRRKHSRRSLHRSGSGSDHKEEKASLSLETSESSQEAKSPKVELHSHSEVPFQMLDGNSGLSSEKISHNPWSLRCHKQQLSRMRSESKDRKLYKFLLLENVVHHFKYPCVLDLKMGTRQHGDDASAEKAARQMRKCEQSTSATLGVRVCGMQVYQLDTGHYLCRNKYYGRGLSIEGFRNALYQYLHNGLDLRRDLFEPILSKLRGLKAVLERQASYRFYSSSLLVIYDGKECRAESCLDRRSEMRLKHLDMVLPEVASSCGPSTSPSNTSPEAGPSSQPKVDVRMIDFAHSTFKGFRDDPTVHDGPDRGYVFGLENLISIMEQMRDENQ
#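 ADP-Glo luminescence measures ADP made by human IP6K1 during a 2 h RT reaction with ATP/IP6 (mix at 1.3 mM/130 uM); top library doses 57.5 and 19.1 uM final.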
# Numbers without * were called inactive; i = inactive; u = inconclusive; x = no result given. Most compounds without a hit are left out; they make up all but 2.8% or so of the library.
SMILES,KDM5B inhibitor,IP6K1 inhibitor
COc1ccc(Nc2ccnc(N3CCC(NC(=O)c4ccccn4)CC3)n2)cc1,x,12.3
CN(C)C(=O)c1ccccc1Br,i,x
O=C(NCc1cccs1)C1CCN(Cc2ccccc2-c2cccnc2)CC1,x,13.5
c1cncc(-c2ccnc3nc(C4CCC4)nn23)c1,u,4.1
COc1ccc(NC(=O)C(C)(C)Oc2nn(C(C)C)c3ccc(CN4CCOCC4)cc23)cc1,u,-5.5
COc1cccc(-c2cccc(C(=O)N3CCN([S+](=O)([O-])c4cccs4)CC3)c2)c1,x,5.5
CCOC(=O)C1CCN(C(=O)c2nc3sccn3c2-c2ccncc2)CC1,x,19.1
CCN(Cc1ccccc1)C(=O)CCC[C@@H]1[C@H]2CCCN3CCC[C@@H](CN1Cc1cccnc1)[C@@H]23,i,-1.3
CN(c1ccccc1)c1cc(=O)c2ccnc(N3CCOCC3)c2o1,i,-20.6
CC(=O)Nc1ccccc1-c1nccc2c(=O)cc(N(C)C3CCOCC3)oc12,35.5µM*,-8.8
COc1ncccc1-c1ccnc(-c2nnc(C)n2-c2ccccc2)c1,31.6µM*,4.5
CC(C)c1noc(-c2cccn3c(CNC(=O)c4ccccc4)nnc23)n1,22.4µM*,4.1
N#Cc1cccnc1N1CCC(CO)(Cc2ccccc2C(F)(F)F)CC1,u,-4.2
O=C(c1ccc(-c2ncc3cnc(C4=CCOCC4)cn23)cc1)N1CCc2ccccc2C1,28.2µM*,-3.4
COc1ccc(C2Cn3nnc(-c4noc(-c5ccccc5Cl)n4)c3CO2)cc1 (centres undefined),i,-0.4
Cc1cc(C(=O)NC2CC2)c2cc(Br)ccc2n1,i,x
Cc1ccccc1Cc1c(C)nc2c(C(=O)N3CCC(Cc4nncn4CC4CC4)CC3)cnn2c1C,25.1µM*,16.3
CCCc1cc(NCCN(C)C)n2nc(C)c(-c3ccccc3)c2n1,i,x
CN(c1ccccc1)c1cc(=O)c2ccnc(-c3cccnc3)c2o1,i,-22.1
O=c1[nH]c(Nc2ccccc2)nc2nccc(-c3ccco3)c12,i,x
COc1ccc(NC(=O)c2ccc(NC(=O)c3ccc4ccccc4n3)cc2)cc1,i,x
O=C(NCC(F)F)C1CCCN(c2nc3ncccc3o2)C1 (centres undefined),28.2µM*,7.9
CCOc1ccc(-c2cc3c(=O)n(CCNC(=O)c4ccc(Cl)cc4)ccn3n2)cc1,i,-10.1
Cc1cc(/C=N/O)c(C)n1-c1ccncc1,i,x
Cc1nn(-c2ccccc2)c2c1C(C(C)C)N(C1CN(C(=O)c3ccccc3F)C1)C2=O (centres undefined),x,4.3
SMILES,KDM5B inhibitor,IP6K1 inhibitor
CN(C)C[C@@H]1CN(c2ncccn2)C[C@H]1NC(=O)c1ccccc1Cl,22.4µM*,2.4
O=C(O)CNc1ccccc1,i,x
COc1ccc2cc(C3CN(CCC(=O)NC(C)(C)C)CCO3)ccc2c1 (centres undefined),u,21.6
O=C(O)C1(O)CCN(c2ncc(F)c(N3CCOCC3)n2)CC1,28.2µM*,16.1
CCCCCNC(=O)[C@@H]1CCCN1c1ccnc2ccnn12,x,-5.4
F[C@@H]1CN(CC2CC2)C[C@@H]1OCc1nc2ccccc2o1,u,2.4
O=C(NCc1cc2n(n1)CCNC2)C1CCCN(c2ccccn2)C1 (centres undefined),31.6µM*,5.3
COc1cccc(-c2ccc(C(=O)NCCNC(=O)C(C)(C)C)cc2)c1,x,1.4
O=C(NC1CCN(Cc2ccc(-c3ccsc3)cc2)C1)c1cccnc1 (centres undefined),x,-2.6
Cc1ccc(NC(=O)c2cc(-c3ccc[nH]3)n[nH]2)cc1C,i,11.8
Cn1ncc2c(C(=O)NCc3cccc(F)c3)cc(-c3ccccc3F)nc21,x,4.4
Cc1ccc2[nH]cc(CCNC(=O)NC3CCCCC3)c2c1,i,x
COCCCNC(=O)c1cc(-c2ccncc2)nc2ccccc12,i,x
O=C(CNC(=O)c1cccc(-c2ccc(C(F)(F)F)cc2)c1)NCC1CC1,x,-2.1
CNC(=O)c1cc(C)nc2onc(C3CCCN3C(C)=O)c12 (centres undefined),x,-10.9
c1cc(-c2cc3c(ccn3Cc3ccncc3)c(N3CCOCC3)n2)c2cn[nH]c2c1,20µM*,8.8
Cn1nc(C2CC2)n(C2CCN(C(=O)CCCc3ccccc3)CC2)c1=O,x,27.0
CC[C@@H]1[C@H](NC(=O)c2cccc(N3CCS(=O)(=O)CC3)c2)[C@@H]2CCO[C@H]12,22.4µM*,-9.9
Cc1ccc(-c2c(C(=O)N3CCOCC3)nc3sccn23)cc1,x,0.5
N#Cc1cc(-n2ccnc2-c2cc3n(n2)CCCNC3)ccc1N1CCCC1,28.2µM*,52.2
CCOC(=O)c1cn(CC)nc1S(=O)(=O)N1CCOCC1,i,x
COc1cc2c(cc1-c1ccc(F)cc1)OCC(C)(C)CC2CO (centres undefined),x,-14.0
Cn1cc(-c2cnc3[nH]cc(CC(=O)NCc4ccncc4)c3c2)cn1,u,-13.2
CCn1c2c(c(=O)n1-c1ccccc1)CCN(Cc1cccnc1OC)C2,u,28.8
COc1ccc(-c2cc3c(=O)n(CCNC(=O)c4cccc(N(C)C)c4)ccn3n2)cc1,35.5µM*,-12.9
SMILES,KDM5B inhibitor,IP6K1 inhibitor
CC(=O)N1CCN(C(=O)c2cn3cc(-c4ccc(C(F)(F)F)cc4)sc3n2)CC1,x,-3.4
Cn1nccc1-c1nccc2c(=O)cc(N3CCOCC3)oc12,35.5µM*,2.3
Cc1ccc(NC(=O)C2=Cc3cc(Cl)ccc3OC=C2)cc1,i,x
CCc1noc(-c2ccn3c(CNC(=O)c4cc(F)ccc4F)nnc3c2)n1,i,-6.0
O=C(c1ccc(F)cc1)N1CCCN(c2nc3ncccc3o2)CC1,u,-8.1
CC(=O)N1CCC(Cc2nc(-c3ccccc3)n[nH]2)CC1,20µM*,15.1
CN1CCCC2(C1)CN(C)c1ccc(C(=O)NCCOc3ccccc3)cc12 (centres undefined),39.8µM*,-0.5
O=C(C1CCCC1)N1CCc2nc(-c3ccccc3)nc(-c3ccc(Cl)cc3)c2C1,u,-4.7
CCN1CCN(C(=O)c2nc3sccn3c2-c2cccc(C(F)(F)F)c2)CC1,x,15.5
COCCn1cc2c3c(cccc31)CN(C(=O)c1cccc(C(F)(F)F)c1)CC2,28.2µM*,2.1
O=C(c1cccc2[nH]ccc12)N1C[C@@H](CO)[C@H](c2nc(C3CC3)no2)C1,22.4µM*,-5.5
Cc1nc2ccc(Cl)cc2cc1C(=O)NC(C)c1ccccc1 (centres undefined),i,x
O=C(O)CCC(=O)N1Cc2ccccc2CC2(CCCCN2Cc2ccccc2)C1 (centres undefined),i,6.5
Cc1ccc(NC(=O)c2cc3n(n2)CC(c2ccc(Cl)cc2)OC3)cc1 (centres undefined),20µM*,7.4
CN(C)c1ccc(-c2nnc([C@H]3CCN(C(=O)c4ccccn4)C3)o2)cc1,u,5.3
CN(C)C[C@@H]1CN(c2ncccn2)C[C@H]1NC(=O)c1cnn(C)c1,28.2µM*,-0.3
Cc1cc(=O)n(CC(=O)Nc2ccc(C)c(F)c2)c(N2CCc3ccccc3C2)n1,u,0.5
COc1ccc([C@H]2CN(C(=O)C3(c4ccc(F)cc4)CC3)C[C@@H]2N)cc1,i,36.7
